HP1b chromo inh: blocks HP1-beta chromodomain binding to methylated histone tails; P83916; AlphaScreen HP1-beta / biotin-H3K9me3 peptide binding; Potency, µM (highest dose often 114 µM), for the others: at the highest dose activity change, negative = inhibition, hits mostly inhibitors; 390,000 compounds, 0.56% hits; AID 540317; note: nearly all actives have a fitted effect of over 70% in size
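HP1-beta protein (50 nM final) preincubated 30 min at room temperature with biotinylated H3(1-18)K9me3 peptide (50 nM) in PBS pH 7.4, 0.01% Tween-20, then compound added for 30 min. AlphaScreen streptavidin donor/nickel chelate acceptor beads (10 ug/mL final), 30 min dark, luminescence read.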
BAZ2B inh: blocks human BAZ2B; Q9UIF8; AID 504333; AlphaScreen BAZ2B-H3K14Ac peptide displacement; 360,000 compounds, 4.4% hits; Potency, µM (titrated, usually from 114 µM), for inactives: at the highest dose activity change, negative = inhibition, hits mostly inhibitors; note: % is set by controls: 0 for no effect and ±100 for the full control effect; nearly all actives have a fitted effect of over 60% in size
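AlphaScreen luminescence quantifies BAZ2B engagement of H3K14Ac peptide; the protein and biotinylated peptide are both at 50 nM final, buffer PBS pH 7.4 with 0.01% Tween-20, all steps at room temperature.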
G9a inh: G9a (human) methyltransferase inhibition; Q96KQ7; G9a H3K9 monomethylation, AlphaScreen, 2 h; Potency, µM (series often up to 102 µM), inactives show top-dose activity, negative = inhibition, usual class: inhibitors; 350,000 compounds, 8.8% hits; note: % is set by controls: 0 for no effect and ±100 for the full control effect; nearly all actives have a fitted effect of over 75% in size
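Step 1: enzyme (final 20 nM) with compound, 15 min RT. Step 2: substrate peptide 500 nM and SAM 20 uM, 2 h RT. Step 3: anti-H3K9me1 antibody and AlphaScreen beads, 10 min, then plate read.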
L3MBTL1 inh: inhibitors of human L3MBTL1; Q9Y468; AlphaScreen L3MBTL1–H3K9me1 peptide binding; Potency, µM (series often up to 57.1 µM), inactives show top-dose activity, negative = inhibition, usual class: inhibitors; 230,000 compounds, 0.66% hits; AID 485360; note: % is set by controls: 0 for no effect and ±100 for the full control effect; nearly all actives have a fitted effect of over 60% in size
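Displacement of a biotinylated histone H3(1-15) peptide monomethylated at Lys9 (75 nM) from L3MBTL1 (50 nM) was measured by AlphaScreen after a 30 min room-temperature compound incubation; cefsulodin titration served as intraplate control.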
Sfp PPTase inh: inhibitors of Bacillus subtilis Sfp phosphopantetheinyl transferase; Q9F4F7; Biochemical Sfp PPTase activity, qHTS; Potency, µM, inactives show largest response in the series, negative = inhibition, most hits filed as inhibitors; 310,000 compounds, 3.5% hits; AID 1490;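 note: the enzyme is Sfp with the accession as filed and its product quenches rhodamine fluorescence; 0% = enzyme reaction without inhibitor and -100% = no enzyme wells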
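Reaction rates are the 30-min fluorescence difference (ex 525, em 598 nm) in wells containing 15 nM Sfp, 5 uM rhodamine-CoA and 12.5 uM BHQ-2-YbbR at pH 7.6 with 10 mM MgCl2.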
JMJD2A Tudor: blocks the human JMJD2A Tudor domain; O75164; AlphaScreen JMJD2A-Tudor / H3K4me3 peptide binding; Potency, µM (titrated, usually from 114 µM), inactives show at the top dose activity change, negative = inhibition, most hits filed as inhibitors; 390,000 compounds, 4.4% hits; AID 504339; note: % is set by controls: 0 for no effect and ±100 for the full control effect; nearly all actives have a fitted effect of over 50% in size
* hit, by the source's call; ? = inconclusive; . = no result given; ! = repeats disagree; [ ] = dose if it differs, or a comment. Compounds with a hit are over-represented: about 12% of the library has one in this group of screens. Calls come from the whole dose curve; as a rule, active = well fitted curve in the direction sought with a large enough effect; inconclusive = small, poorly fitted or top-dose-only effect, or another doubt; inactive = no such curve, though single readings can be large; an effect the other way counts as inactive or inconclusive. Potency is the fitted concentration of half-maximal effect.

SMILES	HP1b chromo inh	BAZ2B inh	G9a inh	L3MBTL1 inh	Sfp PPTase inh	JMJD2A Tudor
CCC1Sc2ccc(S(=O)(=O)N3CCN(c4ccccc4)CC3)cc2NC1=O (stereo not drawn)	-8%	-33%	18µM*	.	14%	13µM*
COC(=O)C1(Cc2ccc(O)c(CC3OC3(C)C)c2)OC(=O)C(O)=C1c1ccc(O)cc1 (stereo not drawn)	1%	-35%	?	.	79µM*	-33%
C[C@@H](C(=O)NCc1ccc(C(F)(F)F)nc1)[C@H]1C[C@]1(C)[C@H](NC(=O)OCc1ccccc1)c1ccccc1	.	.	.	.	2%	.
S=c1[nH]nc(CSc2nc3ccccc3s2)n1Cc1ccccc1	32%	-3%	3.2µM*	.	7%	?
COc1ccc(-c2ccc([C@H]3[C@@H]4C=CCC[C@@]4(C)C(=O)N3Cc3ccccc3)c(F)c2)cc1OC	25%	-10%	48%[12.7 µM]	.	20µM*	?
c1cc(OCCCN2CCCCC2)ccc1CN1CCCCC1	15%	-16%	6%	.	5%	-10%
COc1ccc2[nH]c3c(c2c1)CCN1C(=O)N([C@@H](C)C(=O)NC2CCN(Cc4ccccc4)CC2)C(=O)[C@]31C	4%	50µM*	.	.	10%	?
Fc1cc(F)c2nc(N3CCCC3)sc2c1	44%	15%	43%	.	17%	17%
CC1CCN(C(=O)Cn2c(SCC(=O)Nc3ccc(F)cc3)nc3ccccc32)CC1	-4%	-12%	24%[59 µM]	.	.	-19%
O=C(COC(=O)/C=C/c1ccco1)NCc1ccc(Cl)cc1Cl	18%	.	.	-2%	.	-8%
CCn1c2ccccc2c2cc(CN3CCN(C(=O)c4ccco4)CC3)ccc21	?	?	?	?	56µM*	35µM*
Cc1ccc(S(=O)(=O)c2c(Nc3cc(F)ccc3F)sc(C(=O)c3ccc(F)cc3)c2N)cc1	26%	-18%	-6%[59 µM]	.	.	-19%
CCCCSc1nnc2c(n1)OC(c1ccc(Br)s1)N(C(C)=O)c1ccccc1-2 (stereo not drawn)	16%	?	10µM*	.	.	?
COc1ccc(Cn2c(=O)n(-c3ccc(OC)cc3)c(=O)c3c2c2cc(OC)ccc2n3C)cc1	35%	1%	0%[59 µM]	.	.	-6%
COCCCNc1nc2nonc2nc1N1C[C@H]2CC[C@H]1C2	3%	9%	.	3%	10%	-15%
Cc1cc(N/N=C/c2ccc(O)cc2)c2cccc(C)c2n1	?	40µM*	.	-4%	-27%	?
Cc1ncc2c(c1O)COP(=O)(O)OC2	.	.	.	.	7%	.
O=S1(=O)[C@H]2C[C@H](CO)O[C@@]2(CO)CN1Cc1ccc(-c2cccc(Cl)c2)cc1	61%	.	.	2%	.	-24%
COc1cc2[nH]c(=S)nc(NC3CCCC3)c2cc1OC	.	-35%	32µM*	12%	-20%	.
O=C(O)c1ccc(C2CCCCC2)cn1	36%	4µM*	?	18µM*	?	1.6µM*
Cc1sc2c3ccsc3ccc2[n+]1C	-20%	100µM*	?	.	3.5µM*	25µM*
CCn1c(SCC(=O)Nc2nccs2)nnc1-c1ccc(C)cc1	22%	2%	20%[59 µM]	1%	4%	-20%
COc1ccc2c(c1)c1c(c(=O)n(Cc3ccccc3)c(=O)n1Cc1cc(C)ccc1C)n2C	26%	-2%	-5%[59 µM]	.	.	17%
O=S(=O)(NCCc1ccccc1)c1ccccc1Br	30%	.	.	.	1%	6%
NC(=O)CSc1oc(-c2ccco2)nc1S(=O)(=O)c1ccc(Br)cc1	25%	?	28µM*	.	-13%	-4%
SMILES	HP1b chromo inh	BAZ2B inh	G9a inh	L3MBTL1 inh	Sfp PPTase inh	JMJD2A Tudor
O=S(=O)(Nc1nc2ccccc2nc1Nc1ccc2c(c1)OCO2)c1ccccc1	3%	-4%	40µM*	-7%	14%	-11%
CCOC(=O)CCCCC(=O)c1[nH]c(=O)[nH]c1CSc1nc(C)cc(=O)[nH]1	18%	50µM*	?	7.9µM*	7%	?
O=C(CSc1nc(-c2ccccc2)nc2c1CCCC2)c1ccc(Cl)cc1	52%	3%	3%[59 µM]	.	.	16%
COC(=O)c1cccc(Nc2c(-c3ccc(OC)cc3)nc3nc[nH]n23)c1	?	?	-41%[59 µM]	.	.	?
O=C(CCCN1CCOCC1)c1ccc2c(c1)OCCO2	18%	-2%	12%[59 µM]	-4%	7%	-24%
COc1ccc(CNc2nc(NCc3ccc(OC)cc3)c3ncn(C(C)C)c3n2)cc1	.	.	.	.	-10%	.
CC(C)c1ccc(CNc2ccc3c(c2)ncn3C)cc1	1%	40µM*	?	.	-11%	?
O=C(Nc1ccc(N2CCOCC2)c(S(=O)(=O)Nc2ccc(Cl)cc2)c1)c1ccc(=O)[nH]n1	-6%	.	.	?	.	?
CCn1cc(S(=O)(=O)c2ccc(C)cc2)[nH]c1=O	18%	-38%	17%	.	2%	-15%
N[C@H](C(=O)O)C1[C@H](C(=O)O)[C@H]1C(=O)O (stereo partly drawn)	.	.	.	.	-22%	.
CCc1ccc(NC(=O)CN(c2ccc(Cl)cc2)S(=O)(=O)c2ccsc2C(=O)OC)cc1	72%	?	1%[59 µM]	.	.	-15%
COc1ccccc1OCC(=O)Nc1cc(-c2ccc(C)cc2)no1	17%	0%	2%[59 µM]	.	.	-27%
N#C/C(=C\c1coc2ccc(O)cc2c1=O)C(=O)Nc1nc2ccccc2s1	?	?	?	.	-29%	63µM*
CN(C(=S)Nc1cccnc1)c1ccc(O)cc1	?	-10%	1.6µM*	-9%	?	?
COC(=O)c1ccccc1NC(=O)c1ccc2c(c1)OCCO2	94%	21%	12%[59 µM]	.	-4%	14%
COc1cc([N+](=O)[O-])cc(/C=N/NC(=O)c2cc(C)nc3ccccc23)c1O	28%	20µM*	-6%	?	13%	22µM*
CSc1ccc(C=NNc2ccc(S(=O)(=O)Nc3ccccc3C(=O)O)cc2[N+](=O)[O-])cc1	20µM*	.	.	20µM*	.	20µM*
CCOc1ccc(Cc2n[nH]c(=S)n2N)cc1	?	-31%	?	0%	56µM*	8.9µM*

Assay outcomes deposited in PubChem by National Center for Advancing Translational Sciences (NCATS).
